Reference: PubChem BioAssay (EPA / NIEHS)
Activity calls are given as the source filed them. Rule for the calls: active = hit-call score of the fitted dose curve at least 0.9, where 1 is the maximum; inactive = score below 0.9.

experiment: ATG_E_Box_CIS: Attagene CIS-FACTORIAL HepG2 Assay for human Enhancer Box (E-box) (AID 2282936); conditions: HepG2 E-box cis-reporter transcription, actives raise or lower the signal
Method: ATG_CIS is a cell-based, multiplexed-readout assay that uses HepG2, a human liver cell line, with measurements taken at 24 hours after chemical dosing in a 24-well plate.ATG_E_Box_CIS is one of 52 assay component(s) measured or calculated from the ATG_CIS assay. It is designed to make measurements of mRNA induction, a form of inducible reporter, as detected with fluorescence intensity signals by Reverse transcription polymerase chain reaction (RT-PCR) and Capillary electrophoresis technology.Data from the assay component ATG_E_Box_CIS was analyzed into 1 assay endpoint. This assay endpoint, ATG_E_Box_CIS, was analyzed with bidirectional fitting relative to DMSO as the negative control and baseline of activity. Using a type of inducible reporter, measures of mRNA for gain or loss-of-signal activity can be used to understand the reporter gene at the transcription factor-level as they relate to the gene USF1. Furthermore, this assay endpoint can be referred to as a primary readout, because this assay has produced multiple assay endpoints where this one serves a reporter gene function. To generalize the intended target to other relatable targets, this assay endpoint is annotated to the dna binding intended target family, where the subfamily is basic helix-loop-helix protein.
Human liver HepG2 cells are transiently transfected with multiple reporter transcription units (MRTUs) in 6-well plates using FuGene 6 reagent (Roche; 3 ml FuGene/1 mg DNA). The MRTU constructs are regulated by a cis-regulating element (promoter). […] A major difference between the CIS and TRANS system is that in CIS activities of endogenous TFs are measured, whereas the TRANS assay evaluates changes in activities of exogenous, chimeric NR-Gal4 proteins. […] At the end of 24 hour incubation, total RNA was isolated using TriZol reagent (Invitrogen). The isolated RNA is then reverse-transcribed using oligo(dT) primer and Mo-MLV reverse transcriptase (Invitrogen) with DNAse I (Ambion) treatment for 30 min. The one-tenth of the produced cDNA was amplified by PCR using Taq DNA polymerase (Invitrogen) and two reporter sequence-specific primers. The PCR products were fluorescently labeled by primer extension with 6-arboxyfluorescein (6-FAM) 5'-labeled reporter sequence-specific primer (2 min at 95 C, 20 s at 68 C and 10 min at 72 C) and these products were digested with 5U of HpaI (New England Biolabs) for 2h at 37 C. The fragments were purified using Qiaquick PCR columns (Qiagen), analyzed on an ABI 3130xL genetic analyzer (Applied Biosystems) with peak positions identified by using a set of X-rhodamine (ROX)-labeled MapMarker1000 molecular weight standards (BioVentures). The raw capillary electrophoresis data was processed using Attagraph software (Attagene).

SMILES	outcome	AC50
CCOc1nc(C(Cl)(Cl)Cl)ns1	inactive	
O=c1n(Cl)c(=O)n(Cl)c(=O)n1Cl	inactive	
CC(C)=CC1C(C(=O)OCc2coc(Cc3ccccc3)c2)C1(C)C (stereo not given)	inactive	
Cc1cc(C)nc(Nc2ccccc2)n1	inactive	
COc1ccc(-c2ccccc2)cc1NNC(=O)OC(C)C	inactive	
CC1(C)C(C=C(Cl)Cl)C1C(=O)OC(C#N)c1cccc(Oc2ccccc2)c1 (stereo not given)	inactive	
CC1(C)C(C(=O)OC(C#N)c2cccc(Oc3ccccc3)c2)C1(C)C (stereo not given)	inactive	
CCOC(=O)C(C)OC(=O)c1cc(Oc2ccc(C(F)(F)F)cc2Cl)ccc1[N+](=O)[O-] (stereo not given)	inactive	
N#Cc1c(Cl)cccc1Cl	inactive	
OC(c1ccc(Cl)cc1)(c1ccc(Cl)cc1)C(Cl)(Cl)Cl	inactive	
CCCC(=NOCC)C1=C(O)CC(CC(C)SCC)CC1=O (stereo not given)	inactive	
COCc1cnc(C2=NC(C)(C(C)C)C(=O)N2)c(C(=O)O)c1 (stereo not given)	inactive	
CC(C)Nc1nc(Cl)nc(NC(C)C)n1	inactive	
CCNP(=S)(OC)O/C(C)=C/C(=O)OC(C)C (stereo not given)	inactive	
COP(=S)(OC)SCn1nnc2ccccc2c1=O	inactive	
COC(=O)N(C(=O)N1CO[C@@]2(C(=O)OC)Cc3cc(Cl)ccc3C2=N1)c1ccc(OC(F)(F)F)cc1	inactive	
CCCN(CC)CC1COC2(CCC(C(C)(C)C)CC2)O1 (stereo not given)	inactive	
CCN(CC)C(=O)C(C)Oc1cccc2ccccc12 (stereo not given)	inactive	
C=C(C)CN(CC)c1c([N+](=O)[O-])cc(C(F)(F)F)cc1[N+](=O)[O-]	inactive	
Cc1nc(N(C)C)nc(OC(=O)N(C)C)c1C	inactive	

SMILES	outcome	AC50
CC1(C)CON(Cc2ccccc2Cl)C1=O	inactive	
CCCCC(C#N)(Cn1cncn1)c1ccc(Cl)cc1 (stereo not given)	inactive	
O=C1C2CC=CCC2C(=O)N1SC(Cl)(Cl)Cl (stereo not given)	inactive	
CN=C=S	inactive	
CN/C(=N\[N+](=O)[O-])NCc1cnc(Cl)s1	inactive	
Cc1cnc(C2=NC(C)(C(C)C)C(=O)N2)c(C(=O)O)c1 (stereo not given)	inactive	
CCC(C)n1c(=O)[nH]c(C)c(Br)c1=O (stereo not given)	inactive	
Clc1cccc(C(Cl)(Cl)Cl)n1	inactive	
CC(C)N1C(=O)N(c2ccccc2)CSC1=NC(C)(C)C	inactive	
CCSC(=O)N1CCCCCC1	inactive	
Cc1c(COC(=O)[C@@H]2[C@H](/C=C(\Cl)C(F)(F)F)C2(C)C)cccc1-c1ccccc1	inactive	
CCNC(=O)NC(=O)C(C#N)=NOC	inactive	
CNC(=O)Oc1cccc2ccccc12		9.92 µM (active)
Nc1c(Cl)c(F)nc(OCC(=O)O)c1Cl	inactive	
CS(=O)(=O)c1cc(C(F)(F)F)ccc1C(=O)c1cnoc1C1CC1	inactive	
Cc1ccc(N=CN(C)C=Nc2ccc(C)cc2C)c(C)c1	inactive	
Nc1cnn(-c2ccccc2)c(=O)c1Cl	inactive	
C=CCOC(=O)C(C)(C)OC(=O)c1cc(-n2c(=O)cc(C(F)(F)F)n(C)c2=O)ccc1Cl	inactive	
CCCCOCN(C(=O)CCl)c1c(CC)cccc1CC	inactive	
CCN(CC)c1nc(C)cc(OP(=S)(OC)OC)n1	inactive	
